Screens as filed in PubChem.
This excerpt belongs to a sample that is enriched for hits.
Methyltransferases: Primary Screen for Target Class Profiling of Small Molecule Inhibitors of Methyltransferases. purified enzyme, MTase-Glo SAH luminescence; stronger effect = lower value. calls only at 40 µM. 3.9% of 25,000 active; call rule not given here
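Each enzyme was reacted with SAM and its substrate, with compounds tested once at 40 uM; SAH formed was read by MTase-Glo luminescence.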
Numbers without * were called inactive; ! = not confirmed by another sample. On the % scale 0 is the no-effect control and ±100 the full control effect.

Results for COC(=O)c1cc2n(n1)CC(C)(C(=O)NC1CCC(C)CC1)N(Cc1ccccc1OC)C2=O (stereo not drawn) ?
Methyltransferases: inactive

What do the screens show for `CC(C)Cn1c(=O)c2ccccc2n2c(=O)n(Cc3ccc(F)cc3Cl)nc12`?
Methyltransferases: inactive

What do the screens show for `Cc1ccccc1NC(=O)CSc1nnc2n(CC(C)C)c(=O)c3ccc(C(=O)NC(C)C)cc3n12`?
Methyltransferases: inactive

What do the screens show for `Cc1[nH]c2ccccc2c1CCNC(=O)c1ccccc1F`?
Methyltransferases: inactive

Results for O=c1c2ccccc2n2c(-c3ccc(F)cc3)nnc2n1Cc1ccc(F)cc1 ?
Methyltransferases: inactive

What do the screens show for `C=CCn1c(=O)c2ccc(C(=O)NC(C)C)cc2n2c(=O)n(CC(=O)N(C)c3ccc(F)cc3)nc12`?
Methyltransferases: inactive

How did CN(C)C[C@@H]1CN(c2ncccn2)C[C@H]1NC(=O)c1ccc(Cl)cc1 do in these assays?
Methyltransferases: inactive

Results for CC(C)Cn1c(=O)c2cc(F)ccc2n2c(SCC(=O)Nc3ccc(F)cc3)nnc12 ?
Methyltransferases: inactive

What do the screens show for `COc1cc2c(NC3CCN(CC4CCCCC4)CC3)nc(N3CCCN(C(C)C)CC3)nc2cc1OCCCN1CCCCC1`?
Methyltransferases: active!

What do the screens show for `CC(=O)OC/C(=C/C(=O)O)CC[C@@H]1C(CO)=CC[C@@H]2C(C)(C)CCC[C@@]12C`?
Methyltransferases: active

How did CC1CCN(c2cc(NC(=O)c3ccccc3)ncn2)CC1 do in these assays?
Methyltransferases: inactive

Results for O=C(Nc1cc2cc[nH]c2cn1)c1ccccc1 ?
Methyltransferases: active

How did COc1ccccc1CNC(=O)C1(C)Cn2nc(-c3ccccc3)cc2C(=O)N1Cc1ccc2c(c1)OCO2 (stereo not drawn) do in these assays?
Methyltransferases: inactive

What do the screens show for `CCN(CC)c1ccc2c(O)c(C=Nc3ccc(CC(=O)O)c(-c4c5c(nc6ccccc46)CCC(C(=O)NN)C5)c3)c(=O)oc2c1` (stereo not drawn)?
Methyltransferases: active

What do the screens show for `CC1(C)CC[C@]2(C(=O)O[C@@H]3O[C@H](CO)[C@@H](O)[C@H](O)[C@H]3O)CC[C@]3(C)C(=CCC4[C@@]5(C)C[C@@H](O)[C@H](O)[C@@](C)(CO)C5CC[C@]43C)C2C1` (stereo partly drawn)?
Methyltransferases: active

How did O=C(CCc1nnc2n(CCc3ccccc3)c(=O)c3ccccc3n12)NCCc1ccccc1 do in these assays?
Methyltransferases: inactive

How did CC(C)c1ccc(NC(=O)Cn2c(=O)oc3cc(S(=O)(=O)N4CCCCC4)ccc32)cc1 do in these assays?
Methyltransferases: inactive

How did O=c1[nH]c2ccc(S(=O)(=O)NCCc3ccc(Cl)cc3)cc2[nH]1 do in these assays?
Methyltransferases: inactive

Results for Clc1ccc(-c2nnn3c2nc(NCCc2c[nH]c4ccccc24)c2ccccc23)cc1 ?
Methyltransferases: inactive

How did C=Cc1ccc(Cn2nc3n(CCC(C)C)c(=O)c4ccc(C(=O)NC5CCCC5)cc4n3c2=O)cc1 do in these assays?
Methyltransferases: inactive

How did COc1ccc(-c2cc3n(n2)CC(C)(C(=O)NCc2ccccc2)N(Cc2cc(OC)ccc2OC)C3=O)cc1 (stereo not drawn) do in these assays?
Methyltransferases: inactive

How did NC1(C(=O)O)CCCCC1 do in these assays?
Methyltransferases: inactive

How did CCCC1c2ccc(C)n2CCN1C(=O)Nc1ccccc1C(F)(F)F (stereo not drawn) do in these assays?
Methyltransferases: inactive

Results for COc1ccc(-c2ccc(NC(=O)C3CCCC3)cc2)nn1 ?
Methyltransferases: inactive

What do the screens show for `CCc1cc2c(cc3n2CC(C)(C(=O)NC2CCCCCC2)N(CCN2CCOCC2)C3=O)s1` (stereo not drawn)?
Methyltransferases: inactive

Results for CC(C)CCNC(=O)C1(C)Cn2nc(C(=O)NCCCN3CCCCC3)cc2C(=O)N1C (stereo not drawn) ?
Methyltransferases: inactive

What do the screens show for `COc1ccc2cc3n(c2c1)CC(C)(C(=O)NC1CCCCC1)N(Cc1ccco1)C3=O` (stereo not drawn)?
Methyltransferases: inactive

How did CC(CN1C(=O)c2cc3occc3n2CC1(C)C(=O)NC1CCCCC1)c1ccccc1 (stereo not drawn) do in these assays?
Methyltransferases: inactive

How did CSCCCN1CC[C@@H](NC(=O)c2ccncc2)[C@H](O)C1 do in these assays?
Methyltransferases: inactive

Results for O=S(=O)(c1ccccc1)c1nnn2c1nc(N1CCN(Cc3ccccc3)CC1)c1ccccc12 ?
Methyltransferases: inactive

Results for COc1ccc(-c2nc(-c3cc(C(F)(F)F)cc(C(F)(F)F)c3)n(Cc3ccc(C(N)=O)cc3)c2-c2ccc(OC)cc2)cc1 ?
Methyltransferases: active

What do the screens show for `CCCN1C(=O)c2ccc(-c3ccco3)n2CC1(C)C(=O)NCc1ccc(Cl)cc1` (stereo not drawn)?
Methyltransferases: inactive

What do the screens show for `N.N.O=C(O)C1(C(=O)O)CCC1.[Pt+2]`?
Methyltransferases: active

How did CC(C)(C)c1cc(C[C@H]2CNCC[C@H]2CC(=O)N2CCC(Cc3ccccc3)CC2)no1 do in these assays?
Methyltransferases: inactive

How did Cc1ccc(NC(=O)N2CCn3cccc3C2C)cc1C (stereo not drawn) do in these assays?
Methyltransferases: inactive

Results for Cc1ccc2c(c1)c(-n1cccc1)c1n2CC(C)(C(=O)NC2CCC(C)CC2)N(Cc2ccccc2Cl)C1=O (stereo not drawn) ?
Methyltransferases: inactive

How did CC(C)CCNC(=O)CCc1nnc2n(Cc3ccc(F)cc3)c(=O)c3ccccc3n12 do in these assays?
Methyltransferases: inactive

What do the screens show for `O=C1c2ccccc2C(=O)c2c1cccc2S(=O)(=O)Nc1ccc(Cl)cc1`?
Methyltransferases: active

What do the screens show for `Cc1ccc(C)c(CNC(=O)c2ncn3c2C(=O)N(C2CC2)C(C)(C(=O)NCc2ccc(F)cc2)C3)c1` (stereo not drawn)?
Methyltransferases: inactive

Results for CS(=O)(=O)N[C@H]1CCN2C(=O)c3cc(-c4cccc(C(F)(F)F)c4)ccc3NC(=O)[C@@H]2C1 ?
Methyltransferases: inactive

How did COC(=O)Cn1c(=O)oc2cc(S(=O)(=O)NCCc3cccs3)ccc21 do in these assays?
Methyltransferases: inactive

What do the screens show for `CC1=C2C3OC(=O)C(C)C3(O)CCC2(C)CCC1=O` (stereo not drawn)?
Methyltransferases: inactive
